We go through 20 compounds from PubChem BioAssay AID709 (SRMLSC, 2007).

In all, about 65,000 compounds went through this assay and about 3,600 (5.5%) were called active.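 The calls were made as follows: active = at 10 µM, mean starting fluorescence two-fold or more over control wells; inactive = the rest.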 The full list was thinned out, with actives kept by preference.

The assay is described as follows: intrinsic fluorescence of library compounds, ex339/em460 – biochemical, MLSMR library, data from DPM-DC assay, artefact control, profiling panel (AID 709).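 Also: signal is the first read of a kinetic run.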 The settings on record: compound autofluorescence, ex339/em460 nm, NADH buffer; at 10 µM; hits give high values.
As to `O=C(c1cc2nc(-c3ccccc3)cc(-c3ccccc3)n2n1)N1CCC2(CC1)OCCO2`, the fluorescence fold increase was 2.35 (active).
With `CCOC(=O)C1=C(C)OC(N)=C(C(=O)OC)C12C(=O)Nc1ccc(Br)cc12` (stereo not given), the fluorescence fold increase is 1.1 (inactive).
Turning to `O=C(O)C1CSC(c2cccnc2)N1` (stereo not given), the fluorescence fold increase is 1.05 (inactive).
On to `CC1(C)C(c2ccccc2)=NC(c2cccnc2)=[N+]1[O-]`, for which the fluorescence fold increase is 1.1 (inactive).
Turning to `CCOC(=O)c1c(N)n(Cc2ccccc2)c2nc3ccccc3nc12`, the fluorescence fold increase was 4.96 (active).
To `COc1ccc(C(=O)CC2C(=O)N(C)C(=O)N(C)C2=O)cc1` belongs 1.08 (inactive).
To `N[C@@H](Cc1c[nH]c2ccccc12)c1nnc(SCc2c(F)cccc2Cl)o1` belongs 1.15 (inactive); to `OC(CNC1CCCCC1)c1ccccc1` (stereo not given), 1.04 (inactive); to `COC(=O)COc1cc(C)cc2oc(=O)c3c(c12)CCCC3`, 2.2 (active).
To `CN1CCN(C(=O)COc2ccc(C(C)(C)C)cc2Br)CC1` belongs 1.12 (inactive).
In the case of `CCOC(=O)c1c(-c2ccccc2)oc2ccc(OC(=O)N(C)C)cc12`, the fluorescence fold increase is 3.72 (active).
In the case of `CCc1cccc2c(C#N)cn(CC(=O)N3CCOCC3)c12` it was 1.27 (inactive); in that of `CCC/C(=N\O)c1c[nH]c2ccccc12`, 1.08 (inactive).
In the case of `O=C(c1cc(-c2ccncc2)nc2ccccc12)N1CCC2(CC1)OCCO2` it was 1.11 (inactive); in that of `Cc1cccc(-n2c(C)nc3cc(C(=O)N4CCC5(CC4)OCCO5)ccc32)c1`, 1.13 (inactive).
In the case of `CCOC(=O)CC1=C(C(=O)OCC)C2(C(=O)N1)C(C(=O)OC)=C(N)Oc1ccccc12` (stereo not given) it was 1.12 (inactive); in that of `CCOC(=O)C(O)(c1ccc(NC(=O)c2ccco2)c(OC)c1)C(F)(F)F` (stereo not given), 1.11 (inactive).
For the compound `CC1=C(C(=O)Nc2ccccc2)SCCO1`, the fluorescence fold increase is 1.08 (inactive).
In the case of `CCOC(=O)c1c(C)c(C(=O)N2CCC3(CC2)OCCO3)c(C)n1CC` it was 1.05 (inactive).
With `COc1ccc(CCn2c(O)c(C=NC3CC3)c(=O)[nH]c2=O)cc1OC`, the fluorescence fold increase was 1.06 (inactive).
